{"source": "PubChem BioAssay AID743182", "about": "(Broad Institute, 2013)", "note": "Values without a mark were called inactive.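 How the source made its calls: active means cell killing with a fitted half-maximal concentration at most twice the top valid dose tested; inconclusive means flat curve with 30 to 70% signal loss, or poor fit; inactive means the rest.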"}
{"assay": "viability loss in HEK293 cells – cell-based, luminescence, dry powder, set 8, cytotoxicity control, dose response (AID 743182)", "settings": "HEK293T viability, CellTiter-Glo ATP luminescence, 72 h; series mostly up to 26 µM; activity change, negative = cytotoxicity: at the top concentration"}
{"smiles": "CSc1ccc(/C=N/NC(=O)c2ccc3nc[nH]c3c2)cc1", "activity change, negative = cytotoxicity": "-5.84%"}
{"smiles": "O=C(N/N=C/c1c[nH]c2ccccc12)c1cccc(O)c1", "activity change, negative = cytotoxicity": "-7.33%"}
{"smiles": "O=C(N/N=C/c1c[nH]c2ccccc12)c1cccs1", "activity change, negative = cytotoxicity": "-12.9% [at 12 µM]"}
